Results reported in the supplement of paper PMC6555819.

Key:
Test in all cases: PBM binding z-score (relative to random genomic background probes); higher = stronger binding; sequences stand for … in GC…GCGATTGACAGCGTAGAATGAAGG
[1] = tested on: PPARg:RXRa IVT, anti-PPARg (NR concentration 270 nM, RXRa partner concentration 90 nM)
How it was run: (§1)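 Random background probes are the reference for binding z-scores. These scores derive from regression-normalized fluorescence on custom Agilent 4×180K protein-binding microarrays incubated 1 h with ligand-free nuclear receptor dimers. Binding was detected with antibodies against each partner (one per run).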

[2] = tested on: PPARg DBDmut:RXRa IVT, anti-PPARg (DBD mutation: PPARg1 K132A/R137A, NR concentration 270 nM, RXRa partner concentration 90 nM)
How it was run: as §1

[3] = tested on: PPARg DBDmut IVT, anti-PPARg (DBD mutation: PPARg1 K132A/R137A, NR concentration 270 nM)
How it was run: as §1

[4] = tested on: PPARg homodimer (NR concentration 180 nM)
How it was run: as §1

[5] = tested on: PXR:RXRa (NR concentration 270 nM, RXRa partner concentration 90 nM)
How it was run: as §1

[6] = tested on: PXR homodimer (NR concentration 270 nM)
How it was run: as §1

[7] = tested on: RARa:RXR (NR concentration 270 nM, RXRa partner concentration 90 nM)
How it was run: as §1

[8] = tested on: RARa homodimer (NR concentration 270 nM)
How it was run: as §1

[9] = tested on: RARb:RXRa (NR concentration 270 nM, RXRa partner concentration 90 nM)
How it was run: as §1

[10] = tested on: RARb homodimer (NR concentration 270 nM)
How it was run: as §1

Sequence	PBM binding z-score [1]	PBM binding z-score [2]	PBM binding z-score [3]	PBM binding z-score [4]	PBM binding z-score [5]	PBM binding z-score [6]	PBM binding z-score [7]	PBM binding z-score [8]	PBM binding z-score [9]	PBM binding z-score [10]
CCTTACGGGTCACTGACAGGTTATAGCGTTTGGA	3.67	-0.0392	-0.319	2.56	3.48	0.179	3.97	0.964	3.88	3.34
CAAACTAGTTCAAGAGGTCAAAGTCCGCTTCCCG	2.96	-0.123	0.442	5.22	5.97	5.56	6.53	2.22	4.52	4.85
ATCGAAAGGTCGACCAGGTGAGTATACACCGTTT	2.15	0.944	0.642	1.28	2.8	0.258	3.62	0.621	3.98	2.97
CCTACGGGGCCACGAAAGGTCATTGATTCAGTGA	2.93	-0.766	-1.47	3.09	6.2	2.54	5.88	0.351	4.55	5.16
AGTCAAACTTCAGGACGAGGTAACGTAAAGCACG	0.278	0.625	0.0207	0.24	-0.409	-0.112	0.165	0.202	0.545	0.304
TACCCTAGGTCATGGGCCAGTATACCACGCGAAC	3.86	1.09	0.696	2.52	2.07	0.812	3.19	0.836	4.11	3.19
AGAATGAGATTACCAAAGATCAGGGAAACGCTTG	-0.595	0.561	0.0997	-0.0322	-0.245	-0.0511	-0.182	-0.0131	-0.301	-0.938
TATTCAGGGTCAAAGGCCAGAGTACGAATGTCGA	5.28	4.08	6.08	3.43	4.67	0.543	6.17	1.17	4.83	3.61
CGTTCAAGGTCAAAGGTCAGTGAAGAGATGACGG	6.57	2.57	1.79	6.36	7.19	3.57	8.99	5.48	5.89	5.42
TAGCCTAGTTCATTCAGGGGCCAGTATAGAAAGC	1.45	-0.019	0.583	0.283	1.29	0.885	0.991	-0.411	1.72	1.64
AGAATGAGGTTACCAAAGGTCAGGGAAACGCTTG	4.54	1.08	0.912	4.43	6.1	1.49	6.53	1.28	4.91	5.13
AGCGAAAGGTCGAGGTGAGTATAGAGAAAGGGAA	2.26	0.0948	0.386	1.75	2.52	0.259	3.19	0.743	4.03	2.64
AGAATGAGGTCAAGATCAGGGAAACAGAATACAT	6.55	2.94	2.9	3.03	4.67	1.43	5.28	1.39	5.21	3.8
TTGCCAAGGTGAAAGGTCGTTGATGCACGCCTTG	4.55	-0.0211	-0.745	1.54	4	-0.137	5.68	-0.379	3.06	2.56
CAGCATAGGTCAGGGCCAGTATAGGAGGAACGTT	1.1	-0.177	-0.223	1.42	1.36	0.189	2.17	0.463	3.89	3.19
AAAACAGGGTCATCGTAGGCCAGAGTACGCACAG	5.24	4.19	2.83	6.6	5.51	0.625	5.95	0.959	4.44	3.68
CCTACTGGGCCAAAAAGGTCATTGATGCCGATAA	3.76	-0.582	-0.854	3.07	4.63	3.96	4.97	0.857	3.97	4.43
ACTTAAGGGTCAACGAGGTTATAGCACGCGTATA	4.06	2.52	3.33	4.43	6.26	6	6.74	2.01	5.29	4.31
GCTTACGGGTCCAAGGTTATAGCATGAATAGAAT	0.338	0.865	-0.558	0.0227	0.869	0.331	1.06	0.0844	0.932	0.871
TCTATTAGTTGATTAGGGCAACCGAAACAGCGGA	1.84	0.572	0.488	1.34	0.609	0.491	1.03	1.33	0.953	0.738
GCTAGTTGGTCAGTAAAAGGTGACACACCGGTCG	1.63	-1.22	-1.06	0.86	0.431	-0.523	1.07	0.0812	1.83	2.45
CCTTACGGGTAACGAGGTTATAGCACGACGAGCG	1.82	-0.344	-1.05	0.604	0.822	0.153	1.3	0.476	0.589	0.484
CAAACTAGGTCACAAAAGGTCAAAGTCGAATGAC	8.79	3.52	2.98	6.01	6.68	3.59	7.57	3.85	5.37	5.82
